Screens (PubChem BioAssay)
Rows were chosen to be rich in hits. Some 2% of all compounds tested hit in one or more screens of this group.
aSyn yeast inh: inhibitors of alpha-synuclein toxicity in yeast | Potency, µM (titrated, usually from 46.1 µM), without a hit: at the highest dose growth rescue (activation), usual class: activators | 370,000 tested, 0.14% active | Yeast expressing alpha-synuclein, growth rescue, BacTiter-Glo, 24 h; note: potency is the fitted concentration of half-maximal effect; % of control where 0% means no effect; nearly all actives have a fitted effect of over 65% in size
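Readout is rescue of growth in alpha-synuclein-expressing yeast, so inhibitors of toxicity appear as activators. Growth after 24 hr at 30 deg C in galactose medium is quantified by luminescence.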
TDP43 rescue: inhibitors of TDP-43 toxicity in yeast; TDP-43 expressing yeast growth rescue, BacTiter-Glo, 24 h; Potency, µM (series often up to 46.1 µM), without a hit: top-dose growth rescue (activation), hits mostly activators; 410,000 tested, 1.8% active; note: potency is the fitted concentration of half-maximal effect; % of control where 0% means no effect; nearly all actives have a fitted effect of over 50% in size
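Cell-based yeast growth screen: TDP-43 expression induced in galactose, inoculum OD600=0.02 after raffinose pregrowth to mid-log. Read-out BacTiter-Glo luminescence at 24 hr, 30 deg C; inhibition of toxicity seen as signal increase.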
FUS suppressor: rescues growth of FUS-expressing yeast | S. cerevisiae FUS-expressing, growth rescue, OD600, 24 h | Potency, µM (series often up to 76.6 µM), actives largely listed as activators | 390,000 tested, 0.24% active | AID 1347120;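 note: potency is the fitted concentration of half-maximal effect; plate controls were DMSO vehicle for no effect and reference control for full effect; nearly all actives have a fitted effect of over 55% in size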
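Read-out: OD at 600 nm after 24hr at 30C, reporting rescue of FUS-induced yeast toxicity. Cells at OD 0.005 in galactose (2%) minimal medium; compounds tested in a dilution series; CP55940 titration from 92uM final as control.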
mIDH1 inhibitor: human IDH1 R132H inhibition. IDH1-R132H enzyme, NADPH consumption, diaphorase/resazurin fluorescence. Potency, µM (highest dose often 76.6 µM), for inactives: at the top dose activity change, negative = inhibition, actives largely listed as inhibitors. 390,000 tested, 0.093% active. AID 602179; note: potency is the fitted concentration of half-maximal effect; % is set by controls: 0 for no effect and ±100 for the full control effect; nearly all actives have a fitted effect of over 65% in size
Target sequence (O75874 whole entry R132H, stated change not applied): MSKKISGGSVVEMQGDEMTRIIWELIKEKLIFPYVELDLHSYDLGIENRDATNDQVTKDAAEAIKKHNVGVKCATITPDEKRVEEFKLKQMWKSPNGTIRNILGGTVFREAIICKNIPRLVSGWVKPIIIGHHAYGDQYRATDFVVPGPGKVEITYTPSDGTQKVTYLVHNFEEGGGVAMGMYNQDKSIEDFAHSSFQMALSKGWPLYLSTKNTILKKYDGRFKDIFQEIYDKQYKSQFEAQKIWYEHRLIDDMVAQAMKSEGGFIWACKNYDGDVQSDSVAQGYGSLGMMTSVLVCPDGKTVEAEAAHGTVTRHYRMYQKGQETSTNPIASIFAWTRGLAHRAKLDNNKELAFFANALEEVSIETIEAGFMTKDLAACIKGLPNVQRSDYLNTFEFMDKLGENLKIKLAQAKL
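IDH1-R132H (0.5 ug/mL) preincubated 30 min with compound, then NADPH (0.016 mM) and alpha-KG (2 mM) added; 80 min at RT, pH 7.5. Remaining NADPH coupled via diaphorase/resazurin to fluorescence (540/590 nm); concentration-response curves normalized to no-enzyme control.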
LDHA inh: LDHA (human) enzyme inhibition; 480,000 tested, 0.15% active; activity change, % (values are at about 110 or 230 µM); purified LDHA, NADH/diaphorase-resazurin fluorescence; hits give low values; in the data active = activity change below about -30%; inconclusive = mostly about -25% to -30%;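 note: plate controls were DMSO wells for no effect and wells without enzyme for full effect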
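Resorufin fluorescence (ex540/em590), read at 0 and 20 min after diaphorase/resazurin addition, reports the NADH left after a 5 min room-temperature reaction of 2 nM human LDH5 with 0.06 mM NADH and 0.2 mM pyruvate.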
Abeta rescue: A-beta toxicity reversal in yeast. yeast expressing A-beta42, growth rescue, OD600, 48 h; response scale: 0% DMSO, 100% iron-clioquinol control. Potency, µM (highest dose often 46.1 µM), usual class: activators. 410,000 tested, 0.063% active. AID 1347071; note: potency is the fitted concentration of half-maximal effect; nearly all actives have a fitted effect of over 55% in size
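Growth rescue measured by 600 nm absorbance after 48 h yeast culture at 30 C with compound. Values normalized between DMSO and an equimolar ferric chloride plus clioquinol control.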
Resorufin autofl: interferes with resorufin fluorescence in IDH1 counter-screen; shares compounds with mIDH1 inhibitor; Resorufin detection reagent fluorescence interference, cell-free; inhibition of signal, % at 51.2 µM; 750 tested, under 10 active;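 note: 0% = wells with normal resorufin and full inhibition = wells lacking resorufin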
IDH1 WT: selectivity of mutant IDH1 inhibitors: human wild-type IDH1 | Potency, µM (series often up to 115 µM), for the others: top-dose activity change, negative = inhibition, most hits filed as inhibitors | WT IDH1 enzyme, NADPH diaphorase/resazurin fluorescence | shares compounds with mIDH1 inhibitor | 750 tested, 9% active;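 note: potency is the fitted concentration of half-maximal effect; 0% = full WT IDH1 enzyme control and full inhibition = no enzyme wells; nearly all actives have a fitted effect of over 55% in size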
Target sequence (O75874 whole entry, looked up): as the sequence (O75874 whole entry R132H, stated change not applied) above, with H132R counted along it
mIDH1 confirm: confirmation of human mutant IDH1 inhibitors; shares compounds with mIDH1 inhibitor; IDH1 R132H enzyme, NADPH diaphorase/resazurin fluorescence; Potency, µM (highest dose often 76.6 µM), for inactives: at the highest dose activity change, negative = inhibition, hits mostly inhibitors; 750 tested, 83% active; AID 624002; note: potency is the fitted concentration of half-maximal effect; nearly all actives have a fitted effect of over 50% in size
The depositor's hits bear a star; i = inactive; ? = inconclusive; . = no result given; [ ] = remark or other dose. Unless noted, calls come from the whole dose curve; as a rule, active = well fitted curve in the direction sought with a large enough effect; inconclusive = small, poorly fitted or top-dose-only effect, or another doubt; inactive = no such curve, though single readings can be large; an effect the other way counts as inactive or inconclusive.

SMILES | aSyn yeast inh | TDP43 rescue | FUS suppressor | mIDH1 inhibitor | LDHA inh | Abeta rescue | Resorufin autofl | IDH1 WT | mIDH1 confirm
COc1ccc(-c2oc(=O)c3cc(OC)c(OC)cc3c2-c2ccc3c(c2)OCO3)cc1 | -0.1% | 16.4% | ? | 20.6% | -7.1 | i | . | . | .
COC(=O)[C@@]12CCCCN1[C@H](c1ccc(-c3ccc(F)cc3)c(OC)c1)[C@@H]1C(=O)N(C)C(=O)[C@@H]12 | ? | 15.8µM* | i | 39.8µM* | 3.8 | i | -3.4 | 3.0% | 6.31µM*
Cc1ccc(-c2ccnc3c(Br)c(C)nn23)cc1 | ? | 16.8% | i | -1.1% | -1.8 | i | . | . | .
Cc1cc(NC(=O)CCC(=O)N(c2ccccc2F)C(C(=O)NC2CCCC2)c2ccccc2)no1 (stereo not given) | -1.3% | -6.3% | i | ? | 0.2 | i | -4.9 | 3.0% | 25.1µM*
CN(CC(=O)NC(=O)NC1CC1)c1ccc(C(C)(C)C)cc1 | . | . | . | . | 5.8 | . | . | . | .
O=C(CN1C(=O)S/C(=C\c2cccn2-c2ccc(C(=O)O)cc2)C1=O)Nc1ccc(F)cc1 | . | . | . | . | 0.6 | . | . | . | .
Cc1ccc(S(=O)(=O)NCc2ccc(C(=O)N3CCN(c4cccc(C)c4C)CC3)cc2)cc1 | . | . | . | . | -0.5 | . | . | . | .
O=C(OCC(=O)N1CCNC1=O)c1cc2c(F)cccc2s1 | . | . | . | . | 2.8 | . | . | . | .
NC(=O)CN1C(=O)/C(=c2\sc3nc(=O)c(Cc4ccccc4)nn3c2=O)c2ccccc21 | -8.3% | -0.7% | i | ? | 5.4 | i | 2.3 | 39.7% | -6.1%
O=S(=O)(c1cccc2nsnc12)N1CCN(c2ccc(F)cc2)CC1 | -1.1% | -13.9%[1.82 µM] | i | 0.0% | -13.4 | i | . | . | .
COc1cccc(-c2nc(-c3ccccc3)c(-c3ccccc3)[nH]2)c1OCC(=O)O | 5.4% | 5.9% | i | -8.5% | -10.3 | i | . | . | .
CC(C)c1ccc(NC(=O)C(c2ccccc2)N2CC(=O)Nc3ccccc32)cc1 (stereo not given) | 1.3% | -7.8% | i | ? | 2.5 | i | 0.5 | -2.0% | 25.1µM*
COc1ccc(N(C(=O)c2ccco2)C(C(=O)NC2CCCCC2)c2ccccc2)cc1 (stereo not given) | -12.8% | 0.8% | i | ? | -1.6 | i[9.22 µM] | -10.2 | -19.7% | 20µM*
Cc1cc(/C=N/n2c(COc3ccccc3)nc3ccccc3c2=O)c(O)c([N+](=O)[O-])c1 | ? | -13.4% | ? | ? | -1.6 | i | 5.8 | 3.5% | 31.6µM*
C=CCSC1=N/C(=C\c2cc(OCC)c(OC(C)=O)c([N+](=O)[O-])c2)C(=O)S1 | -7.1% | 0.6% | . | ? | -9.2 | i | 2.0 | ? | 25.1µM*
